Cruzain Triton – qHTS Assay for Promiscuous and Specific Inhibitors of Cruzain (with detergent). Potency, µM, actives largely listed as inhibitors. Cruzipain (Trypanosoma cruzi), P25779. AID 1478, 2009. purified cruzain, Z-FR-AMC fluorescence, 0.01% Triton. actives 0.43% (n = 200,000); further: nearly all actives have a fitted effect of over 40% in size
Target sequence (P25779 123-467 limits assumed): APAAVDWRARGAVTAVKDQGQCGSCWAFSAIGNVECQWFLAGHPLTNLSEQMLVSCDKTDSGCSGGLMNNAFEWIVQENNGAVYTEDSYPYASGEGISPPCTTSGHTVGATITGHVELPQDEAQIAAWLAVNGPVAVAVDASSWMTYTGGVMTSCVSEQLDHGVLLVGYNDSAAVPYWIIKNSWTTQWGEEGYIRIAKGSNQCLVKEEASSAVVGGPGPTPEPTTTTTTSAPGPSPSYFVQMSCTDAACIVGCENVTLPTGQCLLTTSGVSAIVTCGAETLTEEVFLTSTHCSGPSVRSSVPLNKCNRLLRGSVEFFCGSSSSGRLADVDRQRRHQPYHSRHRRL
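Z-FR-AMC hydrolysis (2 uM substrate) by cruzain (1.5 nM) monitored kinetically at ex 360/em 450 nm after 15 min room-temperature compound exposure; 0.01% Triton X-100, pH 5.5, 5 mM DTT.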
Cruzain inh noDet – qHTS Assay for Promiscuous and Specific Inhibitors of Cruzain (without detergent); purified cruzain, Z-FR-AMC fluorescence, no detergent; Cruzipain (Trypanosoma cruzi), P25779; Potency, µM, actives largely listed as inhibitors; actives 2.3% (n = 200,000); further: nearly all actives have a fitted effect of over 40% in size
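Purified cruzain at 1.5 nM, pre-incubated 15 min with compound at room temperature in 100 mM sodium acetate pH 5.5, 5 mM DTT, 0.00005% Triton X-100. Reaction started with 2 uM Z-FR-AMC; AMC fluorescence increase over 60 s gives rate.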
A number is an active result; – = inactive; ? = inconclusive. An excerpt weighted towards active compounds, which were near 2.4% of everything screened. The call rests on the fitted dose curve; in most records, active means well fitted curve in the direction sought with a large enough effect; inconclusive means small, poorly fitted or top-dose-only effect, or another doubt; inactive means no such curve, though single readings can be large; an effect the other way counts as inactive or inconclusive.

SMILES | Cruzain Triton | Cruzain inh noDet
O=C(NCCCN1CCOCC1)c1cc2ccccc2oc1=O | – | –
CC1Cc2ccccc2N1Cc1nc2cc(C(F)(F)F)ccc2c(=O)[nH]1 (stereo not given) | – | 25µM
COc1ccc(Br)cc1CNC(=O)CCCn1c(=O)c2cccn2c2ccccc21 | – | –
Cc1ccsc1-c1n[nH]c(=S)n1C1CCCCC1 | – | –
O=C(NC1CCN(C(=S)NCc2ccco2)CC1)C1CCCCC1 | – | –
O=C(NC(Cc1ccccc1)c1nc2ccccc2[nH]1)c1ccc(Cl)c([N+](=O)[O-])c1 (stereo not given) | – | –
Cc1ccc(CNS(=O)(=O)c2c(C)nc3scc(C)n3c2=O)cc1 | – | –
CNC(=O)c1ccc2c(c1)nnn2C | – | –
CC(=O)N(Cc1ccc(F)cc1)C1=C(NCc2ccccc2)C(=O)c2ccccc2C1=O | – | –
Cc1ccc(Cl)cc1N1CCN(C(c2cccnc2)c2nnnn2C2CCCCC2)CC1 (stereo not given) | – | –
Cc1ccc(C)c(NC(=O)Nc2csc3c2CCCC3)c1 | – | –
O=C(CSc1oc(-c2ccccc2)nc1S(=O)(=O)c1ccccc1)c1ccccc1 | – | ?
COC(=O)c1c(-c2ccc(C)cc2)csc1NC(=S)NC(=O)c1ccc(F)cc1 | – | 13µM
Cc1ccc(NC(=O)c2c(NC(=O)c3ccco3)sc3c2CCC(C(C)(C)C)C3)c(C)c1 (stereo not given) | – | –
N#C/C(=C\c1ccc(OCc2ccc(Cl)cc2Cl)cc1)c1nc2ccccc2[nH]1 | – | –
CCn1c(C)cc(/C=C2\NC(=O)N(CC(=O)Nc3cccc(C)c3)C2=O)c1C | – | ?
C[C@H]1C(c2ccccc2)=NN(c2ccccc2)[C@@H]1CO | – | –
c1ccc(CN2CN=C(Nc3nc4ccccc4s3)NC2)cc1 | ? | –
Fc1ccccc1-n1[nH]nnc1=S | 20µM | 13µM
COc1cc(N=c2ssnc2Cl)cc(OC)c1 | – | 15.8µM
CCc1ccc(NCc2cc3cc4c(cc3n(CC(=O)Nc3cccc(OC)c3)c2=O)OCO4)cc1 | – | 25µM
O=S(=O)(NCCc1csc2nc(-c3ccc(Cl)cc3)nn12)c1ccc2c(c1)OCCO2 | – | –
C=CCn1c(SCC(=O)N2CC(=O)Nc3ccccc32)nc2scc(-c3cccs3)c2c1=O | – | 10µM
COc1ccc(N2C(=O)CS(=O)(=O)C23C(=O)N(Cc2ccc(F)cc2)c2ccc(C)cc23)cc1 (stereo not given) | – | 3.2µM
O=C(CSC1=NCCS1)Nc1ccc(S(=O)(=O)N2CCCCCC2)cc1 | – | –
SMILES | Cruzain Triton | Cruzain inh noDet
CC(C)(C)c1ccc(/C=N/NC(=S)NCc2ccccc2)cc1 | – | ?
COc1cc(C(=O)Nc2cccc3ncccc23)cc(OC)c1OC | – | –
COc1ccccc1N1CCN(C(=O)c2ccc3nc(-c4ccco4)c(-c4ccco4)nc3c2)CC1 | 13µM | ?
COc1cccc(-c2csc(N3CCN(C(=S)Nc4ccccc4)CC3)n2)c1 | – | ?
CSCCC(NC(=O)c1ccc([N+](=O)[O-])cc1Cl)C(=O)OCC(=O)C12CC3CC(CC(C3)C1)C2 (stereo not given) | 28µM | 25µM
O=C1/C(=C/c2ccc(N3CCCC3)cc2)NC(=S)N1C1CC1 | – | –
O=C(CCCSc1nc2ccccc2[nH]1)Nc1nnc(-c2ccccc2)o1 | – | –
CCN=C(NCC)SC1CC(=O)N(c2ccc(OC)cc2)C1=O (stereo not given) | – | –
COc1ccc(OCCCn2cc(/C=C3/C(=N)N4C=C(C)SC4=NC3=O)c3ccccc32)cc1 | – | 25µM
Cc1cc(/C=C2/C(=O)NN(c3ccccc3)C2=O)c(C)n1-c1cccc(O)c1 | – | 25µM
Cc1ccc(CCNC(=O)c2cc3c(s2)-c2ccccc2OC3)cc1 | – | 12.6µM
Cc1ccc(OCCSc2nc3ccc(NC(=O)c4cccs4)cc3s2)cc1 | – | –
O=C1N=C(N2CCN(c3cccc4ccccc34)CC2)S/C1=C/c1cccs1 | – | 20µM
COc1ccc(NC(=O)C2(c3ccc(NC(=O)c4ccc(OC)cc4)cc3)CCCC2)cc1 | – | 7.9µM
CCOC(=O)c1cc2c(=O)n3ccccc3nc2n(CCCOC)c1=NC(=O)c1c(-c2c(F)cccc2Cl)noc1C | – | –
COc1cc(OC)cc(C(=O)Nc2ccc3c(c2)n(C)c(=O)c(=O)n3C)c1 | – | –

Screening data as filed in PubChem BioAssay.
